# Reference: PubChem BioAssay AID1159580 (chemical genetic matrix, 2015)
# Out of some 5,500 compounds screened, about 2,000 (36%) were called active. Not shown: some 18% with an inconclusive outcome. Some of the results follow. Values without a mark were called inactive. Rule as the data show it: active = normalized growth mostly below about 0.91 (no sharp cut-off); inconclusive = no clear call, values can overlap the other calls; inactive = mostly above about 0.92.
# Test: chemical genetic growth profiling, strain panel (AID 1159580);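 also: tested at 20 µM; growth read once vehicle control cultures reached saturation at 30 °C; 1 = growth at the plate median or of vehicle wells; lower values mean less growth of the strain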
# Details: S. cerevisiae deletion strains, growth OD
smiles,measurement,setting,value
O=C(O)c1cc(=O)c(O)c2c(O)c(O)c(O)cc2c1,normalized growth,"locus YAL021C, strain ccr4, hits give low values",0.0892 (active)
same,normalized growth,"locus YAL026C, strain drs2, hits give low values",0.216 (active)
same,normalized growth,"locus YAL030W, strain snc1, hits give low values",0.757 (active)
same,normalized growth,"locus YBL061C, strain skt5, hits give low values",0.639 (active)
same,normalized growth,"locus YBR009C, strain hhf1, hits give low values",0.694 (active)
same,normalized growth,"locus YBR023C, strain chs3, hits give low values",0.549 (active)
same,normalized growth,"locus YBR171W, strain sec66, hits give low values",0.812 (active)
same,normalized growth,"locus YBR231C, strain swc5, hits give low values",0.483 (active)
same,normalized growth,"locus YBR279W, strain paf1, hits give low values",0.754 (active)
same,normalized growth,"locus YCL011C, strain gbp2, hits give low values",0.72 (active)
same,normalized growth,"locus YCL016C, strain dcc1, hits give low values",0.809 (active)
same,normalized growth,"locus YCL061C, strain MRC1, hits give low values",0.651 (active)
same,normalized growth,"locus YCL069W, strain vba3, hits give low values",0.69 (active)
same,normalized growth,"locus YCR088W, strain abp1, hits give low values",0.707 (active)
same,normalized growth,"locus YDL005C, strain med2, hits give low values",0.953
same,normalized growth,"locus YDL040C, strain nat1, hits give low values",0.906 (active)
same,normalized growth,"locus YDR001C, strain nth1, hits give low values",0.846 (active)
same,normalized growth,"locus YDR069C, strain doa4, hits give low values",0.161 (active)
same,normalized growth,"locus YDR137W, strain rgp1, hits give low values",0.142 (active)
same,normalized growth,"locus YDR159W, strain sac3, hits give low values",0.134 (active)
same,normalized growth,"locus YDR195W, strain ref2",0.481 (active)
same,normalized growth,"locus YDR297W, strain sur2, hits give low values",0.729 (active)
same,normalized growth,"locus YDR334W, strain swr1, hits give low values",0.353 (active)
same,normalized growth,"locus YDR335W, strain msn5, hits give low values",0.128 (active)
same,normalized growth,"locus YDR392W, strain spt3, hits give low values",0.708 (active)
same,normalized growth,"locus YEL003W, strain gim4, hits give low values",0.511 (active)
same,normalized growth,"locus YEL037C, strain rad23, hits give low values",0.552 (active)
same,normalized growth,"locus YEL061C, strain CIN8 (second series), hits give low values",0.756 (active)
same,normalized growth,"locus YER015W, strain faa2, hits give low values",0.488 (active)
same,normalized growth,"locus YER016W, strain bim1, hits give low values",0.84 (active)
same,normalized growth,"locus YER111C, strain swi4, hits give low values",0.14 (active)
same,normalized growth,"locus YER155C, strain BEM2 (second series), hits give low values",0.432 (active)
same,normalized growth,"locus YFR010W, strain ubp6, hits give low values",0.374 (active)
same,normalized growth,"locus YGL167C, strain pmr1, hits give low values",0.558 (active)
same,normalized growth,"locus YGL173C, strain kem1, hits give low values",0.352 (active)
same,normalized growth,"locus YGL227W, strain vid30, hits give low values",0.944
same,normalized growth,"locus YGL240W, strain doc1, hits give low values",0.869 (active)
same,normalized growth,"locus YGL253W, strain hxk2, hits give low values",0.545 (active)
same,normalized growth,"locus YHR013C, strain ard1, hits give low values",0.546 (active)
same,normalized growth,"locus YHR027C, strain rpn1, hits give low values",0.422 (active)
same,normalized growth,"locus YHR030C, strain SLT2, hits give low values",0.581 (active)
same,normalized growth,"locus YHR079C, strain IRE1, hits give low values",0.546 (active)
same,normalized growth,"locus YHR142W, strain chs7, hits give low values",0.363 (active)
same,normalized growth,"locus YJL092W, strain hpr5, hits give low values",0.728 (active)
same,normalized growth,"locus YJL095W, strain BCK1 (second series), hits give low values",0.604 (active)
same,normalized growth,"locus YJL095W, strain BCK1, hits give low values",0.575 (active)
same,normalized growth,"locus YJL115W, strain asf1, hits give low values",0.771 (active)
same,normalized growth,"locus YJL129C, strain trk1, hits give low values",0.235 (active)
same,normalized growth,"locus YJL154C, strain vps35, hits give low values",0.768 (active)
same,normalized growth,"locus YJL164C, strain tpk1, hits give low values",0.666 (active)
same,normalized growth,"locus YJL166W, strain qcr8, hits give low values",0.743 (active)
same,normalized growth,"locus YJL187C, strain SWE1, hits give low values",0.737 (active)
same,normalized growth,"locus YJR066W, strain TOR1, hits give low values",0.312 (active)
same,normalized growth,"locus YKL160W, strain elf1, hits give low values",0.777 (active)
same,normalized growth,"locus YKR026C, strain gcn3, hits give low values",0.854 (active)
same,normalized growth,"locus YKR091W, strain srl3, hits give low values",0.934
same,normalized growth,"locus YLL001W, strain dnm1, hits give low values",0.548 (active)
same,normalized growth,"locus YLL026W, hits give low values",0.804 (active)
same,normalized growth,"locus YLL041C, strain sdh2, hits give low values",0.897 (active)
same,normalized growth,"locus YLR027C, strain aat2, hits give low values",0.718 (active)
same,normalized growth,"locus YLR113W, strain HOG1, hits give low values",0.525 (active)
same,normalized growth,"locus YLR221C, strain rsa3, hits give low values",0.685 (active)
same,normalized growth,"locus YLR258W, strain gsy2, hits give low values",0.787 (active)
same,normalized growth,"locus YLR262C, strain YPT6 (second series), hits give low values",0.483 (active)
same,normalized growth,"locus YLR320W, strain mms22, hits give low values",0.56 (active)
same,normalized growth,"locus YLR342W, strain FKS1, hits give low values",0.538 (active)
same,normalized growth,"locus YLR357W, strain rsc2, hits give low values",0.593 (active)
same,normalized growth,"locus YLR370C, strain arc18, hits give low values",0.347 (active)
same,normalized growth,"locus YLR384C, strain iki3, hits give low values",0.642 (active)
same,normalized growth,"locus YML120C, strain ndi1, hits give low values",0.193 (active)
same,normalized growth,"locus YMR058W, strain fet3, hits give low values",0.275 (active)
same,normalized growth,"locus YMR125W, strain sto1, hits give low values",0.89
same,normalized growth,"locus YMR129W, hits give low values",0.815 (active)
same,normalized growth,"locus YMR205C, strain PFK2, hits give low values",0.547 (active)
same,normalized growth,"locus YMR231W, strain pep5, hits give low values",0.169 (active)
same,normalized growth,"locus YNL071W, strain lat1, hits give low values",0.873 (active)
same,normalized growth,"locus YNL183C, strain NPR1, hits give low values",0.243 (active)
same,normalized growth,"locus YNL209W, strain ssb2, hits give low values",0.273 (active)
same,normalized growth,"locus YNL248C, strain rpa49, hits give low values",0.725 (active)
same,normalized growth,"locus YNL322C, strain KRE1 (second series), hits give low values",0.208 (active)
same,normalized growth,"locus YNR049C, strain mso1, hits give low values",0.79 (active)
same,normalized growth,"locus YOR001W, strain rrp6, hits give low values",0.544 (active)
same,normalized growth,"locus YOR070C, strain gyp1, hits give low values",0.849 (active)
same,normalized growth,"locus YOR080W, strain dia2, hits give low values",0.387 (active)
same,normalized growth,"locus YOR083W, strain WHI5, hits give low values",0.645 (active)
same,normalized growth,"locus YOR106W, strain vam3, hits give low values",0.295 (active)
same,normalized growth,"locus YOR231W, strain MKK1, hits give low values",0.615 (active)
same,normalized growth,"locus YOR265W, strain rbl2, hits give low values",0.771 (active)
same,normalized growth,"locus YOR270C, strain vph1, hits give low values",0.198 (active)
same,normalized growth,"locus YOR290C, strain snf2, hits give low values",0.0962 (active)
same,normalized growth,"locus YPL051W, strain arl3, hits give low values",0.465 (active)
same,normalized growth,"locus YPL078C, strain atp4, hits give low values",0.124 (active)
same,normalized growth,"locus YPL106C, strain sse1, hits give low values",0.723 (active)
same,normalized growth,"locus YPL240C, strain hsp82, hits give low values",0.872 (active)
same,normalized growth,"locus YPL256C, strain CLN2, hits give low values",0.567 (active)
